Compounds with a hit are over-represented: about 3.6% of the library has one in this group of screens.
Wnt act: Wnt/beta-catenin pathway activators, primary screen, cell-based, plate reader, single point; Wnt/beta-catenin reporter cell assay, activator; activation, % at 9.35 µM; actives 1.2% (n = 300,000); AID 743398, 2014; in the data active = activation above about 30%, passing the limit was not always enough; inconclusive = no clear call, values can overlap the other calls;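 note: 0% = neutral control wells and 100% = positive control wells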
A3A deaminase: APOBEC3A ssDNA deaminase inhibitors, primary screen, selectivity assay for APOBEC3G inhibitor project, biochemical, FAM/TAMRA oligo cleavage fluorescence. DNA dC->dU-editing enzyme APOBEC-3A (Homo sapiens), P31941. recombinant A3A, FAM/TAMRA ssDNA deamination fluorescence. inhibition, % at 20 µM. actives 0.41% (n = 330,000). AID 493011, 2011;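 active = at least 40% inhibition at 20 µM here, with at most 30% in a related deaminase screen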;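 note: plate controls were A3A with DMSO for no effect and wells lacking A3A enzyme for full effect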
Target sequence (P31941 whole entry, looked up): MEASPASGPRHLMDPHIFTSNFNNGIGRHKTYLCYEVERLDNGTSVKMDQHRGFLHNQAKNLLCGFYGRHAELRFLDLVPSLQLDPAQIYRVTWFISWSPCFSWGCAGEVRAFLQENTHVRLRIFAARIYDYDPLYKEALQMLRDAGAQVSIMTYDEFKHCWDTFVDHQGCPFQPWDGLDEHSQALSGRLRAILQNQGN
MITF act: activators of MITF-driven TRPM1 promoter reporter, primary screen, cell-based, SK-MEL-5, luciferase, single point | SK-MEL-5 TRPM1-promoter luciferase, 24 h; % of positive control, neutral wells = 0 | activation, % at 12.5 µM | actives 0.75% (n = 300,000) | AID 588334, 2011;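 active = mean activation of at least 80% with every replicate also reaching 80%; inconclusive = mean reaches 80% but some replicate falls short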;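 note: 0% = neutral control wells and 100% = parthenolide positive control wells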
esBAF inh: Bmi1 luciferase reporter increase in mESCs, primary screen, esBAF inhibitor project, mouse ES cells, Bmi1 luciferase knock-in, single point; 24 h; 100% = twice the neutral-well signal; reporter increase, % at 12.5 µM; actives 2% (n = 350,000); in the data active = activation above about 40%; inconclusive = no clear call, values can overlap the other calls;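 note: 0% = median of the plate's neutral control wells and 100% = double that signal; a rise in the Bmi1 reporter signal indicates esBAF inhibition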
PHOSPHO1 inh: PubChem AID 1565 | Phosphoethanolamine/phosphocholine phosphatase (Homo sapiens), Q8TCT1 | recombinant PHOSPHO1, absorbance phosphatase assay | inhibition, % at 13.3 µM | actives 1.1% (n = 290,000); in the data active = inhibition above about 60%
Target sequence (Q8TCT1 whole entry, looked up): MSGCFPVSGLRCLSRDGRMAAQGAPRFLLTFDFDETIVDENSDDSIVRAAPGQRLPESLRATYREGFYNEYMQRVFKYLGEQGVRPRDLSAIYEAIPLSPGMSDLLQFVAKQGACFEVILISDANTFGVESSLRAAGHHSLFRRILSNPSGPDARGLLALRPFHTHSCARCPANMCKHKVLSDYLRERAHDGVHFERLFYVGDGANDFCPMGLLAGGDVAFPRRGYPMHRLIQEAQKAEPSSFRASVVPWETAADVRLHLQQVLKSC
APOBEC3G inh: APOBEC3G DNA deaminase inhibitors, primary screen, biochemical, fluorescence, single-stranded DNA substrate, uHTS; DNA dC->dU-editing enzyme APOBEC-3G (Homo sapiens), Q9HC16; recombinant A3G, ssDNA deamination FAM/TAMRA fluorescence; inhibition, % at 20 µM; actives 0.28% (n = 330,000); AID 493012, 2011;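 active = inhibition of at least 40% at 20 µM, with no more than 30% in the related APOBEC3A deaminase screen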;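 note: plate controls were DMSO wells with A3G for no effect and wells lacking A3G enzyme for full effect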
The depositor's hits bear a star; ? = inconclusive; / = not tested or not shown; ! = not active in a repeat.

SMILES	Wnt act	A3A deaminase	MITF act	esBAF inh	PHOSPHO1 inh	APOBEC3G inh
COc1ccc(NC(=O)NCCC2=CCCCC2)cc1	52.0*	-3.3	56.1	/	45.4	-5.9
COc1ccc(-c2coc3cc(OC(C)=O)ccc3c2=S)cc1	-3.3	/	87.2*	66.2*	/	/
COc1ccccc1-c1nnc(NC(=O)C(C)SC2=NCCS2)s1 (stereo not given)	16.1	-3.8	0.5	1.4	13.0	-7.5
CS(=O)(=O)Nc1ccc2c(c1)[C@H]1C[C@@H](CC(=O)N3CCc4ccccc4C3)O[C@@H](CO)[C@H]1O2	/	/	/	3.1	/	/
Cc1noc(C)c1S(=O)(=O)Nc1ccc2c(c1)C(=O)N([C@@H](C)CO)C[C@H](C)[C@@H](CN(C)S(=O)(=O)c1ccc(F)cc1)OCCCC[C@H](C)O2	/	/	/	-8.3	/	/
CCCc1nc2ccc(NC(C)=O)cc2c(=O)n1Cc1ccc(Cl)cc1	15.6	0.7	82.0*	/	-9.8	-1.6
C[C@@H]1CN([C@H](C)CO)C(=O)c2cccc(NS(=O)(=O)c3ccc(Cl)cc3)c2O[C@@H]1CN(C)S(=O)(=O)c1cccs1	/	/	/	0.1	/	/
O=C(c1ccco1)N1N=C(c2cccs2)CC1c1cc([N+](=O)[O-])ccc1O (stereo not given)	-1.3	-3.0	-2.3	/	61.0*	-4.8
O=C(NCC(=O)N1CCCCC1)c1sc2ccccc2c1Cl	44.9*	-4.2	113.5*	15.5	/	-3.3
COc1ccc(-c2nc(-c3ccncc3)no2)cc1OC	/	0.3	/	62.9*	-11.4	-8.5
C[C@@H]1CN([C@@H](C)CO)C(=O)c2cc(C3=CCCC3)cnc2O[C@H]1CN(C)Cc1ccccn1	/	/	/	-4.6	/	/
O=C(NCCS(=O)(=O)NCc1ccccc1Cl)c1ccc2c(c1)OCO2	2.6	-1.1	1.8	7.4	/	-1.3
O=C(CSc1nc2ccccc2o1)NC(=O)NCc1ccco1	-0.7	-1.6	-0.1	-4.7	37.0	-4.5
CO[C@H]1CN(C)C(=O)c2ccc(NC(=O)c3cnccn3)cc2OC[C@@H](C)NC[C@@H]1C	/	/	/	1.6	/	/
O=C(Nc1ccccc1)C1=C(N2CCOCC2)/C(=C/c2cccnc2)CC1	1.4	-3.9	40.5	41.8*	-6.0	-5.9
Cn1ccsc1=NC(=O)c1ccc([N+](=O)[O-])o1	1.4	29.9	-43.4	6.6	14.7	14.0
COc1cccc(-c2nc(-c3ccncc3)no2)c1	34.7*	-1.9	26.5	/	30.8	-7.1
COc1ccc(NC(=O)N(C)C[C@@H]2OCCCC[C@@H](C)Oc3ccc(NC(=O)CCC(F)(F)F)cc3C(=O)N([C@H](C)CO)C[C@@H]2C)cc1	/	/	/	-1.8	/	/
Nc1nc(CCl)nc(Nc2ccccc2)n1	4.4	2.0	19.7	/	-21.2	-7.8
O=C(Nc1ccc(Cl)cc1)Nc1ccc2c(c1)OCO2	38.3*	-1.8	62.6	60.3*	23.3	-2.7
COc1ccc(-c2cn3cc(C)ccc3n2)cc1Br	18.0	2.2	11.0	/	-6.9	-5.0
Cc1ccccc1N=C1NC(=O)/C(=C/c2cccn2C)S1	0.3	-1.6	4.9	/	35.8	-4.9
CNC[C@H]1OCCCC[C@H](C)Oc2ccc(NC(=O)Nc3ccccc3)cc2C(=O)N([C@H](C)CO)C[C@H]1C	/	/	/	5.4	/	/
CCCOc1ccc(/C=N/Nc2ccccn2)cc1OC	5.3	0.1	90.9*	28.7	11.2	5.1
Cc1cc2oc(=O)cc(CN3CCN(Cc4ccccc4)CC3)c2cc1Cl	/	-1.9	2.9	-4.7	44.7	-1.5
C[C@@H]1CN([C@H](C)CO)C(=O)c2cc(NC(=O)Nc3ccccc3)ccc2O[C@H]1CN(C)Cc1ccc(-c2ccccc2)cc1	/	/	/	7.9	/	/
Cc1ccsc1C(=O)N/N=C/C=C/c1ccccc1[N+](=O)[O-]	/	3.2	44.1	44.5*	-3.2	-1.0
CO[C@H]1CN(C)C(=O)c2cc(NC(=O)Nc3ccc4c(c3)OCO4)ccc2OC[C@H](C)NC[C@H]1C	/	/	/	44.0*	/	/

Screening data deposited in PubChem by several laboratories.
